Measured values published in PubChem BioAssay AID1240 (Sanford-Burnham Center for Chemical Genomics, 2008).
Screen size: about 50,000 compounds; about 800 (1.6%) showed an effect of 50% or more. This excerpt belongs to a sample that is enriched for strong results.

target: Bcl-2-like protein 10 (Homo sapiens) (UniProt Q9HD36); assay: TR3 peptide-Bcl-B binding displacers, biochemical primary FP assay, phenotype converters (AID 1240); conditions: GST-Bcl-B / FITC-TR3 peptide fluorescence polarization; stronger effect = higher value; compound at 3.75 mg/L;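 note: 0% = Bcl-B with tracer peptide and DMSO and 100% = tracer peptide lacking Bcl-B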
Sequence (Q9HD36 whole entry, looked up): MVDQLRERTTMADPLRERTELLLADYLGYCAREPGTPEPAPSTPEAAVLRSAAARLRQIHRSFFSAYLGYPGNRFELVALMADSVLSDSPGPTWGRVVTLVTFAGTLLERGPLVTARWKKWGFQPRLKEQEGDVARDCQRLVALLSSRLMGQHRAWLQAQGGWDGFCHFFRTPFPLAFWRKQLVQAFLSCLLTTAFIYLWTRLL

Row | Structure (SMILES) | displacement
1 | Oc1c(Cl)cc(Br)cc1/C=N/Nc1nc(N2CCOCC2)nc(N2CCOCC2)n1 | 9.3%
2 | COCCCNC(=O)c1ccc(C(=O)NCCCOC)cc1 | -6.5%
3 | O=c1oc2ccc(Br)cc2cc1-c1nc(-c2ccc([N+](=O)[O-])cc2)cs1 | -7.2%
4 | O=[N+]([O-])c1ccc2oc(-c3ccccc3)nc2c1 | 5%
5 | O=C(Nc1ccccc1F)c1cncc(Br)c1 | 3.9%
6 | COc1ccc(S(=O)(=O)N(CC(=O)N[C@@H]2CCCC[C@H]2O)c2ccc(C)cc2)cc1OC | 0.1%
7 | O=C(Cc1ccc(Cl)cc1)NNC(=O)C1CCCO1 (centres undefined) | 2.5%
8 | COc1cc(/C=C2\C=C(c3ccc(Cl)cc3)OC2=O)c([N+](=O)[O-])cc1OC | -11.8%
9 | CC(=O)Nc1ccc(Nc2nc3ccccc3nc2NS(=O)(=O)c2ccc(Cl)cc2)cc1 | -12.5%
10 | COc1cccc(NC(=O)CCCN2C(=O)c3cccc4cccc(c34)C2=O)c1 | 6.9%
11 | CC(NC(=O)c1ccc(F)cc1)C1CC1 (centres undefined) | 4.6%
12 | CCCCOc1ccc(C(=O)Nc2ccc(-c3nc4ncccc4o3)cc2)cc1 | 10.6%
13 | C=CCN1C(=O)/C(=C\c2cc(Cl)ccc2OCc2ccccc2F)SC1=S | 60.2%
14 | Cc1nc(-c2ccccc2)sc1C(=O)Nc1cccc2ccccc12 | 13.1%
15 | CCOc1ccc(/C=C2/SC(=S)NC2=O)c(OCC)c1 | 114%
16 | CCN(CC)c1ccc(/C=C2/SC(NC(C)=O)=NC2=O)cc1 | 61.1%
17 | Cc1ccc(-c2csc(/C(C#N)=C/c3sccc3C)n2)cc1C | 11.7%
18 | N#C/C(=C\c1cn(CC(=O)Nc2ccccc2)c2ccccc12)C(=O)Nc1ccccc1Cl | 126%
19 | COc1ccc(Cl)cc1N=Cc1c(O)[nH]c(=O)[nH]c1=O | 10.3%
20 | Cc1cc(Cl)ccc1NC(=O)C(=O)N/N=C/c1ccccc1F | 4.5%
21 | COc1cc(/C=C2/C(=O)NC(=O)N(c3cccc(C)c3)C2=O)ccc1OCC(=O)O | -14.8%
22 | Cc1c(C(=O)O)cccc1-n1c(=O)c2cc3c(=O)n(-c4cccc(C(=O)O)c4C)c(=O)c3cc2c1=O | 14%
23 | O=c1c2ccccc2nc(/C=C\c2ccccc2O)n1-c1cccc2ccccc12 | -6.6%

Row | Structure (SMILES) | displacement
24 | CN(C)c1ccc(-c2nc3cc(NC(=O)c4cccc(Br)c4)ccc3o2)cc1 | 62.5%
25 | CN1C(=O)/C(=C\c2cn(Cc3ccccc3)c3ccccc23)SC1=S | 8.3%
26 | Cc1ccc(-c2nc(-c3cc4cc([N+](=O)[O-])c(O)cc4oc3=O)cs2)cc1 | -4.8%
27 | COc1cc(/C=C2/C=C(c3ccccc3)OC2=O)ccc1C | -4.5%
28 | CC1(C)Cc2ccccc2-c2nnc(-c3cccs3)n21 | -8.6%
29 | Cc1c(-c2ccc(Cl)cc2)nc2ccccc2c1C(=O)Nc1ccc(F)cc1F | -9.1%
30 | COc1ccccc1NC(=O)c1ccc(Br)o1 | 1%
31 | O=C(O)CCC(=O)Nc1ccc(CC(=O)O)cc1 | 21.4%
32 | CCOC(=O)C1=C(O)/C(=C/c2ccc(N(C)C)cc2)SC1=Nc1cccc2ccccc12 | 168%
33 | COc1cc(/C=C2\SC(=S)NC2=O)ccc1Oc1ccc([N+](=O)[O-])cn1 | 20.6%
34 | COc1ccc(/C=C2N=C(/C=C/c3ccccc3)OC/2=O)cc1 | 88.6%
35 | O=C(NCC1CCCO1)c1ccc(F)c2ccccc12 (centres undefined) | -13.5%
36 | O=[N+]([O-])c1ccc(F)c(NS(=O)(=O)c2cc(Cl)ccc2Cl)c1 | -1.9%
37 | O=C(COc1ccccc1[N+](=O)[O-])Nc1ccc(-c2nc3ccccc3o2)cc1 | -1.3%
38 | O=C1OC(c2ccc(NC(=O)C(F)(F)F)cc2)(c2ccc(NC(=O)C(F)(F)F)cc2)c2ccccc21 | 4.8%
39 | Oc1ccccc1C=Nc1ccc2c(c1)ncn2CCn1cnc2cc(N=Cc3ccccc3O)ccc21 | 115%
40 | O=C1CC(N(Cc2ccc3c(c2)OCO3)C(=O)c2ccc(Cl)cc2)C(=O)N1c1ccc(F)cc1 (centres undefined) | -2.2%
41 | COc1ccc(N2C(=O)NC(=O)/C(=C/c3cccn3-c3cccc([N+](=O)[O-])c3)C2=O)cc1 | -4%
42 | Cc1onc(-c2c(F)cccc2Cl)c1C(=O)NCc1ccccn1 | -5.5%
43 | O=C(Nc1cc([N+](=O)[O-])ccc1Cl)c1cc(-c2ccc(Cl)cc2)nc2ccccc12 | 13.6%
44 | CCOC(=O)C1=C(O)/C(=C/c2ccc(F)cc2)SC1=Nc1ccccc1 | -10.3%
45 | CCOC(=O)c1c[nH]c2cc(C(=O)OC)ccc2c1=O | -19.8%
46 | O=C(NC(=S)Nc1ccc2oc3ccccc3c2c1)c1ccccc1 | 91.8%

Row | Structure (SMILES) | displacement
47 | CC1=NN(C(=O)c2ccc([N+](=O)[O-])cc2)C(O)(C(F)(F)F)C1 (centres undefined) | 6.8%
48 | COc1ccc(C(=O)N2CCN(Cc3ccc4c(c3)OCO4)CC2)cc1OC | 10.6%
49 | CC1CCN(C2=NC(=O)/C(=C/c3ccc(N(C)C)cc3)S2)CC1 | 157%
50 | CN1CCN(C2=C(Cl)C(=O)N(c3ccc(Br)cc3)C2=O)CC1 | 15.9%
51 | O=C(Nc1nc(-c2ccc([N+](=O)[O-])cc2)cs1)c1ccccc1F | 113%
52 | COc1cccc(C2C(C(=O)Nc3ccccc3)=C(C)N=c3s/c(=C\c4cccs4)c(=O)n32)c1 (centres undefined) | 79.1%
53 | O=C1/C(=C/c2ccco2)SC(=S)N1c1ccc(F)cc1 | 7.9%
54 | CC(C)(C)/C(O)=C/c1nc2cc([N+](=O)[O-])ccc2[nH]c1=O | 0.3%
55 | COc1ccc(CN=Cc2c(O)n(-c3cccc(Cl)c3)c(=O)[nH]c2=O)cc1 | 81.4%
56 | COc1ccc(C=C2C(=O)N(C)C(=O)N(C)C2=O)cc1OC | 0.6%
57 | COc1ccc(N=Cc2c(O)n(-c3ccccc3OC)c(=O)[nH]c2=O)cc1 | 9.4%
58 | O=C(/C=C/c1ccc(-c2ccccc2[N+](=O)[O-])o1)Nc1cccnc1 | 73.1%
59 | O=C(Nc1c(C(=O)N2CCN(Cc3ccccc3)CC2)cnn1-c1ccccc1)c1cccc(F)c1 | 3%
60 | CCOc1ccccc1C(=O)NCCc1nc2ccccc2[nH]1 | 4.7%
61 | N#C/C(=C\c1ccc(C(=O)O)cc1)C(=O)NCC1CCCO1 (centres undefined) | 0%
62 | Cc1cc2nc(-c3ccc(C)c(NC(=O)/C=C/c4ccco4)c3)oc2cc1C | -5.3%
63 | C=CCNC(=O)CN(c1ccc(OC)cc1OC)S(=O)(=O)c1ccc(C)cc1 | 8.5%
64 | O=c1c2ccccc2nc(/C=C/c2ccccc2[N+](=O)[O-])n1-c1cccc2ccccc12 | -7%
65 | O=C(N/N=C/c1cccs1)C1CC(=O)N(c2ccc(Cl)cc2)C1 (centres undefined) | -9.3%
66 | COc1cccc(OC)c1C(=O)Nc1ccc(C(=O)Oc2ccccc2)c(O)c1 | -9.1%
67 | CC(=O)Nc1sc2c(c1C(N)=O)CCC(C)C2 (centres undefined) | 10.6%
68 | COc1ccc(C(=O)Nc2ccc(O)c(-c3nc4cc(Cl)ccc4o3)c2)cc1 | 40.1%
69 | C=CCN1C(=O)/C(=C\c2ccc(OCc3ccccc3)c(OCC)c2)SC1=S | 49.5%
